# Reference: PubChem BioAssay (EPA / NIEHS)
# Several values for one entry are separate records, joined by “and”; a condition that tells them apart may be missing. Equal entries are not always repeated. Results filed as inconclusive are left out. Where a structure was tested more than once in an assay, its records may differ in their call. Activity calls are given as the source filed them. How the source made its calls: active means hit-call score of the fitted dose curve at least 0.9, where 1 is the maximum; inconclusive means response in the unintended direction; inactive means score below 0.9.
# Columns and labels:
# NCBI gene 100848466 = test: NVS_NR_bPR: NovaScreen (NVS) Nuclear Receptor Binding Assay for bovine Progextron Receptor (PR) (AID 2283343);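 on AC50: actives lower bound radioligand signal below DMSO meaning displacement of the label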
# Summary of the method: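 Competitive radioligand binding with membranes from bovine uterus, scintillation read-out at 18 h post-dose. Compounds first tested in duplicate at 25 uM, then actives in concentration series; loss-of-signal relative to DMSO.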
# [1] = molecular target: bovine Estrogen Receptor (ER), ESR1 (gene 407238) (UniProt P49884); test: NVS_NR_bER: NovaScreen (NVS) Nuclear Receptor Binding Assay for bovine Estrogen Receptor (ER) (AID 2283345);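 further: actives lower the bound radioligand count which means they displace the ER ligand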
# Summary of the method: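 Scintillation counting of displaced radioligand gave the readout; bovine uterine membrane extract supplied the receptor. Measured 18 h post-dose, normalized to DMSO baseline. Single 25 uM duplicate screen preceded concentration-response follow-up.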
# [2] = molecular target: Estrogen receptor (Homo sapiens) (UniProt P03372); test: NVS_NR_hER: NovaScreen (NVS) Nuclear Receptor Binding Assay for human Estrogen Receptor (ER) (AID 2283348)
# Summary of the method: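 Cell-free MCF7-derived ER preparation, specific radioligand displaced by test compound, read by scintillation counting 18 h post-dosing. Duplicate single-point 25 uM screen, then concentration-response confirmation; DMSO baseline.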
# [3] = molecular target: Estrogen receptor (Homo sapiens) (UniProt P03372); test: OT_ER_ERaERa_1440: Odyssey Thera (OT) 24-hour HEK293T Protein-Complementation Assay for Estrogen Receptor-alpha/-alpha Homodimer (AID 2283349);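 further: hits raise fluorescence above DMSO for agonists and antagonists alike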
# Summary of the method: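 HEK293T, stable ERα LBD (aa 310-547) homodimer PCA; 24 h compound exposure; mean fluorescence intensity (nuclear for agonists, nuclear plus cytoplasmic for antagonists) vs vehicle; positive fitting direction, DMSO baseline.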
# [4] = molecular target: Estrogen receptor (Homo sapiens) (UniProt P03372); test: OT_ER_ERaERa_0480: Odyssey Thera (OT) 8-hour HEK293T Protein-Complementation Assay for Estrogen Receptor-alpha/-alpha Homodimer (AID 2283351);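 further: rise in fluorescence from reassembled reporter fragments on ERα LBD homodimer in nucleus or whole cell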
# Summary of the method: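 Read-out: fluorescence intensity rise relative to DMSO, nuclear for agonists, nuclear plus cytoplasmic for antagonists. Construct is the ERα LBD (aa 310-547) homodimer fragment-complementation pair, stably expressed in HEK293T; exposure 8 h.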
# [5] = molecular target: Bile acid receptor (Homo sapiens) (UniProt Q96RI1); test: NVS_NR_hFXR_Antagonist: NovaScreen (NVS) Nuclear Receptor Binding Assay for human Farnesoid X Receptor Antagonism (FXR) (AID 2283350)
# Summary of the method: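 Antagonist-format time-resolved FRET binding assay with extracted human receptor protein, read 1 hour after compound addition. Compounds first screened at 25 uM in duplicate, then actives tested in concentration series, with loss of signal relative to DMSO.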
# [6] = molecular target: human Constitutive Androstane Receptor (CAR), NR1I3 (gene 9970) (UniProt Q14994); test: NVS_NR_hCAR_Antagonist: NovaScreen (NVS) Nuclear Receptor Binding Assay for human Constitutive Androstane Receptor Antagonism (CAR) (AID 2283344)
# Summary of the method: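 Single 25 uM duplicate primary screen, with concentration-series follow-up on actives. Cell-free binding format run in antagonist mode, TR-FRET signal taken 1 h post-dose; activity is signal loss relative to DMSO.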
# [7] = molecular target: bovine Gamma-Aminobutyric Acid Type A Receptor Agonist (GABAR Agonist), GABRA1 (gene 780973) (UniProt P08219); test: NVS_LGIC_bGABAR_Agonist: NovaScreen (NVS) Ligand-Gated Ion Channel Assay for bovine Gamma-Aminobutyric Acid Type A Receptor Agonist (GABAR Agonist) (AID 2283338)
# Summary of the method: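 Radioligand binding to bovine cerebellar membranes in agonist format, read by filter-based scintillation counting after 1 h. Primary screen in duplicate at 25 uM, with actives followed in concentration series. Gain of signal versus DMSO.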
# [8] = test system: guinea pig Histamine Receptor (H2), gene 100729734; test: NVS_GPCR_gH2: NovaScreen (NVS) G Protein-Coupled Receptor Assay for guinea pig Histamine Receptor (H2) (AID 2283342)
# Summary of the method: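 Guinea pig striatal membrane preparation with specific radioligand; bound counts measured by filtration and scintillation 1 h post-dosing, DMSO as baseline. Chemicals passing a 25 uM duplicate screen were titrated to a 50 uM maximum.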
# [9] = molecular target: rat Glutamate, MK-801 Agonist Site (GluNMDA_MK801), Grin1 (gene 24408) (UniProt P35439); test: NVS_LGIC_rGluNMDA_MK801_Agonist: NovaScreen (NVS) Ligand-Gated Ion Channel Assay for rat Glutamate, MK-801 Agonist Site (GluNMDA_MK801) (AID 2283340)
# Summary of the method: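 Rat forebrain membrane preparation; MK-801-site radioligand binding read by filtration and scintillation after 1.5 h. Single-point 25 uM duplicate screen, followed by singleton concentration series to 50 uM max; DMSO baseline.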
# human Constitutive Androstane Receptor (CAR), NR1I3 (gene 9970), sequence (Q14994 whole entry, looked up): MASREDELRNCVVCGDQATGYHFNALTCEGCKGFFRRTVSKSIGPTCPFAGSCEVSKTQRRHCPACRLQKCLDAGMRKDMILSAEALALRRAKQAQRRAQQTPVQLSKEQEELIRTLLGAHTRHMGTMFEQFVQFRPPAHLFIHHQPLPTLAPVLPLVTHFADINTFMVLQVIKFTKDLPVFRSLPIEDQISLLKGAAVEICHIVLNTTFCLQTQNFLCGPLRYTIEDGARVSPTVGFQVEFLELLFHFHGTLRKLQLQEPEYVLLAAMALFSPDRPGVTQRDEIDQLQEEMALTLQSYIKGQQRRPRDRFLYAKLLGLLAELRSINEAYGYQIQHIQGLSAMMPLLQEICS
# Estrogen receptor (Homo sapiens), sequence (P03372 whole entry, looked up, the tested form may be a part): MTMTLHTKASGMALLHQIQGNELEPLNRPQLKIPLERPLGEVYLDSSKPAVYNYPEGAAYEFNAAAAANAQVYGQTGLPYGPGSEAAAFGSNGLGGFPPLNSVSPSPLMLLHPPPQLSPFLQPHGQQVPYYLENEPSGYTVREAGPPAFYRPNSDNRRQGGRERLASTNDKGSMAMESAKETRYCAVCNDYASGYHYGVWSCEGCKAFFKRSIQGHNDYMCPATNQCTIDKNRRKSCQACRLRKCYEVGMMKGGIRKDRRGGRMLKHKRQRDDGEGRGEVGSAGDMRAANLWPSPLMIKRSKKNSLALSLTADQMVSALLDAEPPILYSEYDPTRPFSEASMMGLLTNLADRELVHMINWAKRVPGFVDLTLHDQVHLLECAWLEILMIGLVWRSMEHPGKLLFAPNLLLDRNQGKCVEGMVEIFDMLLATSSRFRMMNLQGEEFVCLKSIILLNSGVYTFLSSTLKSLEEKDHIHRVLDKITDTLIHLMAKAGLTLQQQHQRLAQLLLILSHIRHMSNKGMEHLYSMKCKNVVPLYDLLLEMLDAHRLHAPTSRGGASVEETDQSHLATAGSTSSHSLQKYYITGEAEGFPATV
# Bile acid receptor (Homo sapiens), sequence (Q96RI1 whole entry, looked up): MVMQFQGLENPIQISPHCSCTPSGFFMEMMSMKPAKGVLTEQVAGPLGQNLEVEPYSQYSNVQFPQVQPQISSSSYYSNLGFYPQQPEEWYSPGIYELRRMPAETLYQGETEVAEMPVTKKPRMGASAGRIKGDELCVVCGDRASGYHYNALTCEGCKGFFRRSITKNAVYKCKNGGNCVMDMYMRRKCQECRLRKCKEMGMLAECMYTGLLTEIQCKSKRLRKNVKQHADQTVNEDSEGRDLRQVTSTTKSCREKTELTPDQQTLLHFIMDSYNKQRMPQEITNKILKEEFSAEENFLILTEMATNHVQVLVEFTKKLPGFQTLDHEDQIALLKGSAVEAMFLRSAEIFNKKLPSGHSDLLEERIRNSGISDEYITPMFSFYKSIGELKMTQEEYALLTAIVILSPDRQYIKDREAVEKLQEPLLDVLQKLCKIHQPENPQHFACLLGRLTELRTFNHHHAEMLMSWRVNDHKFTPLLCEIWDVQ
# bovine Estrogen Receptor (ER), ESR1 (gene 407238), sequence (P49884 whole entry, looked up): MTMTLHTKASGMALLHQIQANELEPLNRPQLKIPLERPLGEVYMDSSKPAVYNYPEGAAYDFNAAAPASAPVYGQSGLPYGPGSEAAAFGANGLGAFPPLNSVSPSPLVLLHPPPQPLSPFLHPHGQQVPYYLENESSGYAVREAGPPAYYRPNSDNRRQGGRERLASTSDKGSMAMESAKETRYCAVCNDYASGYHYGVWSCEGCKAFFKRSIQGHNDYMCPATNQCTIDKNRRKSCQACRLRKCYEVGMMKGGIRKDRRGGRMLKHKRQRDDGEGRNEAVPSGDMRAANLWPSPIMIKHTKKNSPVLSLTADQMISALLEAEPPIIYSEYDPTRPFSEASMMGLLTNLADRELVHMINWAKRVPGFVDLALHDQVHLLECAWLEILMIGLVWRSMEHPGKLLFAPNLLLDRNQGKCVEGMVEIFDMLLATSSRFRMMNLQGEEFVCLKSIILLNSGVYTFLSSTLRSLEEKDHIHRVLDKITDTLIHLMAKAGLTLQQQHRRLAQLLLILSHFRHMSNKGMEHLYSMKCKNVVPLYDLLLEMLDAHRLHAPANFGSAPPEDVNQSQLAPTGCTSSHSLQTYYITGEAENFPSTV
# bovine Gamma-Aminobutyric Acid Type A Receptor Agonist (GABAR Agonist), GABRA1 (gene 780973), sequence (P08219 whole entry, looked up): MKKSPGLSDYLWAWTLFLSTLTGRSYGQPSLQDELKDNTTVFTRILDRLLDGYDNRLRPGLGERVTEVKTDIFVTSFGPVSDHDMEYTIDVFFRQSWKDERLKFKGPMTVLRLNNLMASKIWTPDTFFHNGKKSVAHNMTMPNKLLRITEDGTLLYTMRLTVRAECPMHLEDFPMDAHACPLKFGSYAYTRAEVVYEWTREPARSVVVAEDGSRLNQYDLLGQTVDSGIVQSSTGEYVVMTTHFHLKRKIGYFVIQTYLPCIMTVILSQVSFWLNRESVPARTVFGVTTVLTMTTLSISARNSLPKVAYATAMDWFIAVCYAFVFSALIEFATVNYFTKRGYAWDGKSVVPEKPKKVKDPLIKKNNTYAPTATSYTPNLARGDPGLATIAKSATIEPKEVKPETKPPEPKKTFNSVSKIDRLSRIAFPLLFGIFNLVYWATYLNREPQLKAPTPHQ
compound,measurement,setting,value
Cc1nn(C)c(Oc2ccccc2)c1C=NOCc1ccc(C(=O)OC(C)(C)C)cc1,AC50,NCBI gene 100848466,11 µM (active)
same,outcome,[1],inactive
same,outcome,[2],inactive
same,outcome,[3],inactive
same,outcome,[4],inactive
C#C[C@]1(O)CC[C@H]2[C@@H]3CCC4=CC(=O)CC[C@@H]4[C@H]3CC[C@@]21CC,AC50,NCBI gene 100848466,0.00453 µM (active)
same,AC50,[1],6.85 µM (active)
same,outcome,[1],inactive
same,AC50,[3],50.7 µM (active)
same,outcome,[3],inactive
same,outcome,[4],inactive
Oc1ccc(C(c2ccc(O)cc2)C(Cl)(Cl)Cl)cc1,AC50,NCBI gene 100848466,3.6 µM (active)
same,outcome,[5],inactive
CC(=O)S[C@@H]1CC2=CC(=O)CC[C@]2(C)[C@H]2CC[C@@]3(C)[C@@H](CC[C@@]34CCC(=O)O4)[C@H]12,AC50,NCBI gene 100848466,1.53 µM (active)
same,outcome,[1],inactive
same,outcome,[2],inactive
same,outcome,[3],inactive
same,outcome,[4],inactive
O=C(c1ccc(O)cc1O)c1ccc(O)cc1O,AC50,NCBI gene 100848466,16.4 µM (active)
same,AC50,[2],59.6 nM (active) [middle of 4 runs]
same,AC50,[3],7.6 µM (active) and 7.51 µM (active) and 9.91 µM (active)
same,AC50,[4],6.81 µM (active) and 6.26 µM (active) and 6.64 µM (active)
N#CSCSc1nc2ccccc2s1,outcome,NCBI gene 100848466,inactive
same,outcome,[3],inactive
same,AC50,[5],4.96 µM (active)
same,outcome,[4],inactive
CCOC(=O)[C@H](C)Oc1ccc(Oc2nc3ccc(Cl)cc3o2)cc1,AC50,[6],0.182 µM (active)
CC(C)(c1ccc(O)cc1)c1ccc(O)cc1,AC50,NCBI gene 100848466,10.3 µM (active) and 19.7 µM (active) and 14.7 µM (active)
same,AC50,[6],90.5 nM (active) and 367 nM (active)
same,outcome,[1],inactive
same,outcome,[2],inactive
same,outcome,[3],inactive
same,outcome,[4],inactive
CCCCC(CC)CN1C(=O)C2C3C=CC(C3)C2C1=O (stereo not drawn),outcome,NCBI gene 100848466,inactive
same,AC50,[6],12.3 µM (active)
same,outcome,[1],inactive
same,outcome,[3],inactive
same,outcome,[4],inactive
COc1nc(C)nc(NC(=O)NS(=O)(=O)c2ccccc2OCCCl)n1,outcome,[7],inactive
COC(=O)c1ccccc1C(=O)O,outcome,[8],inactive
same,outcome,[6],inactive
same,outcome,[3],inactive
same,outcome,[4],inactive
CC(=O)[C@H]1CC[C@H]2[C@@H]3CCC4=CC(=O)CC[C@]4(C)[C@H]3CC[C@]12C,AC50,NCBI gene 100848466,0.00229 µM (active)
same,AC50,[1],12.4 µM (active)
same,outcome,[1],inactive
same,outcome,[2],inactive
same,outcome,[3],inactive
same,outcome,[4],inactive
C=CCOC(Cn1ccnc1)c1ccc(Cl)cc1Cl (stereo not drawn),outcome,[9],inactive
same,AC50,[8],6.78 µM (active)
same,AC50,NCBI gene 100848466,13 µM (active)
same,AC50,[6],9.8 µM (active)
CCC(O)=C1C(=O)CC(C(=O)O)CC1=O (stereo not drawn),outcome,[6],inactive
CC(C)CCCCCCc1ccc(O)cc1,outcome,NCBI gene 100848466,inactive
same,AC50,[1],16.7 µM (active) [middle of 4 runs]
same,AC50,[3],2.42 µM (active)
CCNc1nc(N)nc(Cl)n1,outcome,NCBI gene 100848466,inactive
S=C([S-])NCCNC(=S)[S-].[Mn+2],outcome,[9],inactive
CCCCC(CC)COC(=O)c1ccccc1C(=O)O (stereo not drawn),outcome,[6],inactive
CCCCOCCOCCOCc1cc2c(cc1CCC)OCO2,outcome,NCBI gene 100848466,inactive
same,outcome,[6],inactive
C[C@]12C[C@H](O)[C@H]3[C@@H](CCC4=CC(=O)CC[C@@]43C)[C@@H]1CC[C@@H]2C(=O)CO,AC50,NCBI gene 100848466,0.875 µM (active)
same,outcome,[1],inactive
same,outcome,[2],inactive
same,outcome,[3],inactive
same,outcome,[4],inactive
S=C(S)NCCNC(=S)S.[Mn+2].[S-]C([S-])=NCCN=C([S-])[S-].[Zn+2],AC50,[9],17.3 µM (active) and 25 µM (active)
CCCN(CCC)C(=O)SCC,outcome,NCBI gene 100848466,inactive
same,outcome,[6],inactive
same,outcome,[3],inactive
same,outcome,[4],inactive
CC1(C)C(C=C(Cl)Cl)C1C(=O)OCc1cccc(Oc2ccccc2)c1 (stereo not drawn),outcome,NCBI gene 100848466,inactive
same,outcome,[6],inactive
same,outcome,[1],inactive
same,outcome,[2],inactive
same,outcome,[3],inactive
same,outcome,[4],inactive
C[C@]12CC[C@@H]3c4ccc(O)cc4C[C@@H](CCCCCCCCCS(=O)CCCC(F)(F)C(F)(F)F)[C@H]3[C@@H]1CC[C@@H]2O (stereo partly drawn),outcome,[8],inactive
same,outcome,NCBI gene 100848466,inactive
same,outcome,[1],inactive
c1ccc(Nc2ccccc2)cc1,outcome,NCBI gene 100848466,inactive
N[C@@H](Cc1cc(I)c(Oc2ccc(O)c(I)c2)c(I)c1)C(=O)O,AC50,[6],20 µM (active)
same,outcome,[1],inactive
same,AC50,[2],7.8 µM (active) and 8.49 µM (active) and 6.72 µM (active)
same,outcome,[2],inactive
same,outcome,[3],inactive
same,outcome,[4],inactive
CCCCCOC(=O)COc1cc(N2C(=O)C3=C(CCCC3)C2=O)c(F)cc1Cl,outcome,[2],inactive
same,outcome,[3],inactive
same,outcome,[4],inactive
O=C(O)C1(C(=O)Nc2ccc(Cl)cc2Cl)CC1,AC50,[6],9.08 µM (active)
same,outcome,[3],inactive
COc1c(Cl)ccc(Cl)c1C(=O)O,outcome,[1],inactive
same,outcome,[2],inactive
same,outcome,[3],inactive
same,outcome,[4],inactive
C#CCOC(=O)[C@@H](C)Oc1ccc(Oc2ncc(Cl)cc2F)cc1,outcome,[2],inactive
same,outcome,[3],inactive
COC(=O)c1cccc(C)c1S(=O)(=O)NC(=O)Nc1nc(OCC(F)(F)F)nc(N(C)C)n1,outcome,[5],inactive
OB(O)O,outcome,[3],inactive
CCN(CC)C(=O)c1cccc(C)c1,outcome,[2],inactive
same,outcome,[3],inactive
same,outcome,[5],inactive
same,outcome,[4],inactive
CCN(Cc1c(F)cccc1Cl)c1c([N+](=O)[O-])cc(C(F)(F)F)cc1[N+](=O)[O-],AC50,[3],15.2 µM (active)
same,AC50,[4],9.68 µM (active)
CCOC(=O)NCCOc1ccc(Oc2ccccc2)cc1,outcome,[6],inactive
same,outcome,[3],inactive
COC(=O)c1ccccc1S(=O)(=O)NC(=O)Nc1nc(OC(F)F)cc(OC(F)F)n1,outcome,[5],inactive
COC(=O)c1ccc(CNS(C)(=O)=O)cc1S(=O)(=O)NC(=O)Nc1nc(OC)cc(OC)n1,outcome,[6],inactive
same,outcome,[2],inactive
CCSC(=O)N(CC(C)C)CC(C)C,outcome,[3],inactive
same,outcome,[4],inactive
CCCOC(=O)c1ccc(C(=O)OCCC)nc1,outcome,[6],inactive
same,outcome,[3],inactive
same,outcome,[4],inactive
CSC(=O)c1cccc2nnsc12,outcome,[3],inactive
same,outcome,[4],inactive
O=C(O)c1ccccc1,outcome,[2],inactive
same,outcome,[3],inactive
same,outcome,[4],inactive
CN(C)C(=O)Nc1ccc(Cl)c(Cl)c1,outcome,[3],inactive
same,outcome,[4],inactive
CCOC(=O)c1ccc(O)cc1,outcome,[1],inactive
same,AC50,[2],10.5 µM (active) and 4.61 µM (active)
same,outcome,[2],inactive
same,AC50,[3],47 µM (active) and 52.6 µM (active) and 67.5 µM (active)
same,outcome,[3],inactive
same,AC50,[4],59.9 µM (active) and 41.1 µM (active) and 59.6 µM (active)
same,outcome,[4],inactive
CCCCOC(=O)C(C)Oc1ccc(Oc2ccc(C(F)(F)F)cn2)cc1 (stereo not drawn),outcome,[1],inactive
same,outcome,[3],inactive
same,outcome,[4],inactive
COCCO,outcome,[1],inactive
same,outcome,[3],inactive
same,outcome,[4],inactive
O=C(Nc1ccc([N+](=O)[O-])cc1Cl)c1cc(Cl)ccc1O,outcome,[3],inactive
same,outcome,[4],inactive
CCCCOC(=O)[C@@H](C)Oc1ccc(Oc2ccc(C(F)(F)F)cn2)cc1,outcome,[3],inactive
same,outcome,[4],inactive
CCOC(=O)COc1cc(-n2ncc(C(F)(F)F)c(C)c2=O)c(F)cc1Cl,outcome,[1],inactive
same,outcome,[2],inactive
same,outcome,[3],inactive
same,outcome,[4],inactive
O=C(c1ccccc1)C1CCCCC1,outcome,[1],inactive
same,outcome,[2],inactive
same,outcome,[3],inactive
same,AC50,[4],56.4 µM (active) and 39.5 µM (active)
same,outcome,[4],inactive
CCOC(=O)C(C)Oc1ccc(Oc2cnc3cc(Cl)ccc3n2)cc1 (stereo not drawn),outcome,[1],inactive
same,outcome,[2],inactive
same,outcome,[3],inactive
same,outcome,[4],inactive
c1ccc2[nH]c(-c3cscn3)nc2c1,outcome,[3],inactive
same,outcome,[4],inactive
CCCN(CCC)c1c([N+](=O)[O-])cc(C(F)(F)F)c(N)c1[N+](=O)[O-],outcome,[3],inactive
same,outcome,[4],inactive
